# Measured values: PubChem BioAssay AID1159580 (chemical genetic matrix, 2015)
# “And” between values parts separate entries of the source, which are not always exact repeats. Equal values may be shown once. About 2,000 (36%) of roughly 5,500 compounds were called active. About 18% were inconclusive and are not listed. Some of the results follow. Unmarked numbers belong to inactive results. Cut-off read from the data, not from the text of the source: active = normalized growth mostly below about 0.91 (no sharp cut-off); inconclusive = no clear call, values can overlap the other calls; inactive = mostly above about 0.92.
# Assay: chemical genetic growth profiling, strain panel (AID 1159580);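 note: tested at 20 µM; growth read once vehicle control cultures reached saturation at 30 °C; 1 = growth at the plate median or of vehicle wells; lower values mean less growth of the strain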
# Settings: S. cerevisiae deletion strains, growth OD
compound,measurement,setting,value
COc1ccc2c(c1)OC1(O)COc3cc(OC)c(OC)cc3C1=C2 (stereo unspecified),normalized growth,"locus YAL013W, strain DEP1, active compounds read low",0.99
same,normalized growth,"locus YAL021C, strain ccr4, active compounds read low",1
same,normalized growth,"locus YAL026C, strain drs2, active compounds read low",0.97
same,normalized growth,"locus YAL030W, strain snc1, active compounds read low",0.973
same,normalized growth,"locus YBL061C, strain skt5, active compounds read low",0.968
same,normalized growth,"locus YBR009C, strain hhf1, active compounds read low",1
same,normalized growth,"locus YBR021W, strain FUR4, active compounds read low",1.01
same,normalized growth,"locus YBR023C, strain chs3, active compounds read low",0.979
same,normalized growth,"locus YBR171W, strain sec66, active compounds read low",0.965
same,normalized growth,"locus YBR229C, strain ROT2, active compounds read low",1.01
same,normalized growth,"locus YBR231C, strain swc5, active compounds read low",0.939
same,normalized growth,"locus YBR279W, strain paf1, active compounds read low",0.984
same,normalized growth,"locus YCL011C, strain gbp2, active compounds read low",0.983
same,normalized growth,"locus YCL016C, strain dcc1, active compounds read low",1.01
same,normalized growth,"locus YCL029C, strain bik1, active compounds read low",0.981
same,normalized growth,"locus YCL069W, strain vba3, active compounds read low",0.988
same,normalized growth,"locus YCR088W, strain abp1, active compounds read low",0.978
same,normalized growth,"locus YDL005C, strain med2, active compounds read low",0.978
same,normalized growth,"locus YDL035C, strain GPR1, active compounds read low",0.974
same,normalized growth,"locus YDL040C, strain nat1, active compounds read low",0.971
same,normalized growth,"locus YDL074C, strain BRE1, active compounds read low",0.992
same,normalized growth,"locus YDL101C, strain DUN1, active compounds read low",1.02
same,normalized growth,"locus YDL134C, strain PPH21, active compounds read low",1.01
same,normalized growth,"locus YDL185W, strain tfp1, active compounds read low",0.983
same,normalized growth,"locus YDL192W, strain arf1, active compounds read low",0.977
same,normalized growth,"locus YDR001C, strain nth1, active compounds read low",0.98
same,normalized growth,"locus YDR069C, strain doa4, active compounds read low",0.961
same,normalized growth,"locus YDR101C, strain arx1, active compounds read low",0.972
same,normalized growth,"locus YDR137W, strain rgp1, active compounds read low",0.934
same,normalized growth,"locus YDR150W, strain NUM1, active compounds read low",1.01
same,normalized growth,"locus YDR159W, strain sac3, active compounds read low",0.897
same,normalized growth,"locus YDR162C, strain NBP2, active compounds read low",1.01
same,normalized growth,"locus YDR195W, strain ref2",0.992
same,normalized growth,"locus YDR297W, strain sur2, active compounds read low",0.978
same,normalized growth,"locus YDR318W, strain mcm21, active compounds read low",0.949
same,normalized growth,"locus YDR334W, strain swr1, active compounds read low",0.982
same,normalized growth,"locus YDR335W, strain msn5, active compounds read low",0.996
same,normalized growth,"locus YDR388W, active compounds read low",0.981
same,normalized growth,"locus YDR392W, strain spt3, active compounds read low",0.734 (active)
same,normalized growth,"locus YDR502C, strain sam2, active compounds read low",0.985
same,normalized growth,"locus YEL003W, strain gim4, active compounds read low",0.962
same,normalized growth,"locus YEL037C, strain rad23, active compounds read low",0.99
same,normalized growth,"locus YEL061C, strain CIN8 (second series), active compounds read low",0.978
same,normalized growth,"locus YEL061C, strain CIN8, active compounds read low",1
same,normalized growth,"locus YER015W, strain faa2, active compounds read low",0.993
same,normalized growth,"locus YER016W, strain bim1, active compounds read low",0.971
same,normalized growth,"locus YER110C, active compounds read low",0.976
same,normalized growth,"locus YER111C, strain swi4, active compounds read low",0.97
same,normalized growth,"locus YER155C, strain BEM2 (second series), active compounds read low",0.904
same,normalized growth,"locus YER155C, strain BEM2, active compounds read low",1
same,normalized growth,"locus YER167W, strain BCK2, active compounds read low",0.963
same,normalized growth,"locus YFR010W, strain ubp6, active compounds read low",0.965
same,normalized growth,"locus YGL078C, strain dbp3, active compounds read low",1.01
same,normalized growth,"locus YGL086W, strain mad1, active compounds read low",0.97
same,normalized growth,"locus YGL167C, strain pmr1, active compounds read low",0.985
same,normalized growth,"locus YGL173C, strain kem1, active compounds read low",0.94
same,normalized growth,"locus YGL227W, strain vid30, active compounds read low",0.978
same,normalized growth,"locus YGL240W, strain doc1, active compounds read low",0.942
same,normalized growth,"locus YGL248W, strain PDE1, active compounds read low",1.01
same,normalized growth,"locus YGL253W, strain hxk2, active compounds read low",0.929
same,normalized growth,"locus YGR078C, strain PAC10, active compounds read low",0.985
same,normalized growth,"locus YGR135W, strain pre9, active compounds read low",0.985
same,normalized growth,"locus YGR229C, strain SMI1, active compounds read low",0.967
same,normalized growth,"locus YGR252W, strain gcn5, active compounds read low",0.873
same,normalized growth,"locus YHR013C, strain ard1, active compounds read low",0.977
same,normalized growth,"locus YHR027C, strain rpn1, active compounds read low",0.986
same,normalized growth,"locus YHR030C, strain SLT2, active compounds read low",0.996 and 0.931
same,normalized growth,"locus YHR079C, strain IRE1 (second series), active compounds read low",0.972
same,normalized growth,"locus YHR079C, strain IRE1, active compounds read low",0.925
same,normalized growth,"locus YHR094C, strain hxt1, active compounds read low",0.989
same,normalized growth,"locus YHR129C, strain ARP1, active compounds read low",1.01
same,normalized growth,"locus YHR142W, strain chs7, active compounds read low",0.926
same,normalized growth,"locus YHR200W, strain rpn10, active compounds read low",0.972
same,normalized growth,"locus YIL066C, strain RNR3, active compounds read low",0.986
same,normalized growth,"locus YIL073C, strain SPO22, active compounds read low",0.895
same,normalized growth,"locus YIL125W, strain kgd1, active compounds read low",0.997
same,normalized growth,"locus YIR030C, strain dcg1, active compounds read low",0.987
same,normalized growth,"locus YJL092W, strain hpr5, active compounds read low",0.979
same,normalized growth,"locus YJL095W, strain BCK1 (second series), active compounds read low",0.98
same,normalized growth,"locus YJL095W, strain BCK1, active compounds read low",0.965 and 0.92
same,normalized growth,"locus YJL115W, strain asf1, active compounds read low",0.983
same,normalized growth,"locus YJL129C, strain trk1, active compounds read low",0.979
same,normalized growth,"locus YJL134W, strain LCB3, active compounds read low",1
same,normalized growth,"locus YJL154C, strain vps35, active compounds read low",0.977
same,normalized growth,"locus YJL164C, strain tpk1, active compounds read low",0.983
same,normalized growth,"locus YJL166W, strain qcr8, active compounds read low",0.948
same,normalized growth,"locus YJL168C, strain set2, active compounds read low",0.989
same,normalized growth,"locus YJL187C, strain SWE1 (second series), active compounds read low",1.01
same,normalized growth,"locus YJL187C, strain SWE1, active compounds read low",0.999
same,normalized growth,"locus YJR043C, strain POL32, active compounds read low",0.97
same,normalized growth,"locus YJR066W, strain TOR1, active compounds read low",0.9
